# Source: publication PMC11062922 (Nature Chemical Biology, 2023)
# Read-outs that look alike come from different tables or passages of the source.
# Key:
# ACVR1B = tested on: ACVR1B; design: species or system human, MV4-11 + K-562 + COLO205 + SK-N-BE2 + OVCAR-8; settings: read-out: apparent Kd; compound concentrations: 100 nM and 1000 nM (sheet 'Samples'), CATDS: 3.6359113991721197E-2; n = 1
# CSNK2A1;CSNK2A3 = tested on: CSNK2A1;CSNK2A3; design: species or system human, MV4-11 + K-562 + COLO205 + SK-N-BE2 + OVCAR-8; settings: read-out: apparent Kd, n = 1
# FYN = tested on: FYN; design: species or system human, MV4-11 + K-562 + COLO205 + SK-N-BE2 + OVCAR-8; settings: read-out: apparent Kd, compound concentrations: 100 nM and 1000 nM (sheet 'Samples'), n = 1
# ABL1 = tested on: ABL1; design: species or system human, MV4-11 + K-562 + COLO205 + SK-N-BE2 + OVCAR-8; settings: read-out: apparent Kd, compound concentrations: 100 nM and 1000 nM (sheet 'Samples'), n = 1
# ABL2 = tested on: ABL2; design: species or system human, MV4-11 + K-562 + COLO205 + SK-N-BE2 + OVCAR-8; settings: read-out: apparent Kd, n = 1
# BCR = tested on: BCR; design: species or system human, MV4-11 + K-562 + COLO205 + SK-N-BE2 + OVCAR-8; settings: read-out: apparent Kd, compound concentrations: 100 nM and 1000 nM (sheet 'Samples'), n = 1
# GAK = tested on: GAK; design: species or system human, MV4-11 + K-562 + COLO205 + SK-N-BE2 + OVCAR-8; settings: read-out: apparent Kd, n = 1
# HCK = tested on: HCK; design: species or system human, MV4-11 + K-562 + COLO205 + SK-N-BE2 + OVCAR-8; settings: read-out: apparent Kd, compound concentrations: 100 nM and 1000 nM (sheet 'Samples'), n = 1
# PTK6 = tested on: PTK6; design: species or system human, MV4-11 + K-562 + COLO205 + SK-N-BE2 + OVCAR-8; settings: read-out: apparent Kd, compound concentrations: 100 nM and 1000 nM (sheet 'Samples'), n = 1
# RET = tested on: RET; design: species or system human, MV4-11 + K-562 + COLO205 + SK-N-BE2 + OVCAR-8; settings: read-out: apparent Kd, compound concentrations: 100 nM and 1000 nM (sheet 'Samples'), n = 1
# RIPK2 = tested on: RIPK2; design: species or system human, MV4-11 + K-562 + COLO205 + SK-N-BE2 + OVCAR-8; settings: read-out: apparent Kd, compound concentrations: 100 nM and 1000 nM (sheet 'Samples'), n = 1
# RIPK3 = tested on: RIPK3; design: species or system human, MV4-11 + K-562 + COLO205 + SK-N-BE2 + OVCAR-8; settings: read-out: apparent Kd, compound concentrations: 100 nM and 1000 nM (sheet 'Samples'), n = 1
# Q6ZSR9 = Q6ZSR9 (human, UniProt Q6ZSR9); design: species or system MV4-11 + K-562 + COLO205 + SK-N-BE2 + OVCAR-8; settings: read-out: apparent Kd, n = 1
# TNK1 = tested on: TNK1; design: species or system human, MV4-11 + K-562 + COLO205 + SK-N-BE2 + OVCAR-8; settings: read-out: apparent Kd, n = 1
# CLK1 = tested on: CLK1; design: species or system human, MV4-11 + K-562 + COLO205 + SK-N-BE2 + OVCAR-8; settings: read-out: apparent Kd; compound concentrations:100 nM and 1000 nM (sheet 'Samples'); n = 1
# CLK4 = tested on: CLK4; design: species or system human, MV4-11 + K-562 + COLO205 + SK-N-BE2 + OVCAR-8; settings: read-out: apparent Kd; compound concentrations:100 nM and 1000 nM (sheet 'Samples'); n = 1
# LCK = tested on: LCK; design: species or system human, MV4-11 + K-562 + COLO205 + SK-N-BE2 + OVCAR-8; settings: read-out: apparent Kd, compound concentrations: 100 nM and 1000 nM (sheet 'Samples'), n = 1
# CSNK2A2 = tested on: CSNK2A2; design: species or system human, MV4-11 + K-562 + COLO205 + SK-N-BE2 + OVCAR-8; settings: read-out: apparent Kd; compound concentrations:100 nM and 1000 nM (sheet 'Samples'); n = 1
# YES1 = tested on: YES1; design: species or system human, MV4-11 + K-562 + COLO205 + SK-N-BE2 + OVCAR-8; settings: read-out: apparent Kd, compound concentrations: 100 nM and 1000 nM (sheet 'Samples'), n = 1
# [1] = compound concentrations:100 nM and 1000 nM (sheet 'Samples')
# Sequence of Q6ZSR9 (Q6ZSR9 whole entry, looked up): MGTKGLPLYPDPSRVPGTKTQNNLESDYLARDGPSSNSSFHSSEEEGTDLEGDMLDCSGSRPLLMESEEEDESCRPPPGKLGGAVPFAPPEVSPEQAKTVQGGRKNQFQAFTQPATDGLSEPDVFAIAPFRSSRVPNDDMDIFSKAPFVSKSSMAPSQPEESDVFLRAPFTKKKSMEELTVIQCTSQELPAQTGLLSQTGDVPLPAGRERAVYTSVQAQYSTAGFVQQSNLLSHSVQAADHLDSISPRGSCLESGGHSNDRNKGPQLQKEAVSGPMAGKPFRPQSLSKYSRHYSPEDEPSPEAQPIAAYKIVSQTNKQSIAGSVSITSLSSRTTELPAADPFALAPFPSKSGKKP
structure (smiles),measurement,setting,value
O=S(=O)(CCOCc1ccc(-c2ccc3ncnc(Nc4ccc(OCc5cccc(F)c5)c(Cl)c4)c3c2)o1)c1ccccc1 [GW615311X],potency estimated from few doses,ACVR1B,0.818 µM
same,potency estimated from few doses,"CSNK2A1;CSNK2A3; compound concentrations: 100 nM and 1000 nM (sheet 'Samples'), CATDS: 2.30931474147829E-2",2.13 µM
same,potency estimated from few doses,FYN; CATDS: 3.12916843215739E-2,1.08 µM
Fc1cc(Cl)ccc1Nc1ccnc2cc(-c3ccc(CN4CCOCC4)o3)ccc12 [GW560109X],potency estimated from few doses,ABL1; CATDS: 5.7871370068112001E-2,1.2 µM
same,potency estimated from few doses,"ABL2; compound concentrations: 100 nM and 1000 nM (sheet 'Samples'), CATDS: 6.6885266429186699E-2",0.81 µM
same,potency estimated from few doses,BCR; CATDS: 0.27388815671753503,0.0664 µM
same,potency estimated from few doses,"GAK; compound concentrations: 100 nM and 1000 nM (sheet 'Samples'), CATDS: 5.9630252923923099E-2",1.1 µM
same,potency estimated from few doses,HCK; CATDS: 5.4118184617509203E-2,1.48 µM
same,potency estimated from few doses,PTK6; CATDS: 6.7887281457167797E-2,0.78 µM
same,potency estimated from few doses,RET; CATDS: 9.1999760709611106E-2,0.4 µM
same,potency estimated from few doses,RIPK2; CATDS: 0.235092034784944,0.0826 µM
same,potency estimated from few doses,RIPK3; CATDS: 7.3765709446288102E-2,0.641 µM
COc1cccc(-n2cnc3c(N/N=C/c4ccncc4)ncnc32)c1 [GW813360X],potency estimated from few doses,ABL1; CATDS: 0.132287686029187,2.03 µM
same,potency estimated from few doses,"ABL2; compound concentrations: 100 nM and 1000 nM (sheet 'Samples'), CATDS: 0.19344614583088601",0.869 µM
same,potency estimated from few doses,BCR; CATDS: 0.226928346430948,0.659 µM
CN1CCN(Cc2ccc(NC(=O)Nc3ccc(N(C)c4ccnc(Nc5ccc(CS(C)(=O)=O)cc5)n4)cc3)cc2)CC1.Cl [GW827654A],potency estimated from few doses,ABL1; CATDS: 3.4576588551286799E-2,1.82 µM
same,potency estimated from few doses,"ABL2; compound concentrations: 100 nM and 1000 nM (sheet 'Samples'), CATDS: 5.6323659121428699E-2",0.4 µM
same,potency estimated from few doses,BCR; CATDS: 3.6645994259317798E-2,1.44 µM
same,potency estimated from few doses,"Q6ZSR9; compound concentrations: 100 nM and 1000 nM (sheet 'Samples'), CATDS: 3.5510221653806698E-2",1.63 µM
same,potency estimated from few doses,RET; CATDS: 0.30394920877794601,0.0228 µM
same,potency estimated from few doses,"TNK1; compound concentrations: 100 nM and 1000 nM (sheet 'Samples'), CATDS: 0.12102048296208601",0.0879 µM
COc1cc2ncn(-c3cc(OCCCc4ccccc4)c(C(N)=O)s3)c2cc1OC [GSK205189A],potency estimated from few doses,ABL2; [1],0.956 µM
same,potency estimated from few doses,CLK1,0.105 µM
same,potency estimated from few doses,CLK4,1.34 µM
same,potency estimated from few doses,GAK; [1],0.663 µM
same,potency estimated from few doses,Q6ZSR9; [1],1.48 µM
same,potency estimated from few doses,TNK1; [1],0.0423 µM
Nc1ncc(-c2cn[nH]c2)c2scc(-c3ccc4c(c3)CCN4C(=O)Cc3ccccc3)c12 [GSK2593067A],potency estimated from few doses,ABL1; CATDS: 6.1234065339549101E-2,1.56 µM
same,potency estimated from few doses,LCK; CATDS: 7.5344179504310702E-2,0.841 µM
same,potency estimated from few doses,RIPK2; CATDS: 7.5110526663463406E-2,0.848 µM
N#Cc1cccc(Nc2nccc(-c3cnn4ncccc34)n2)c1 [GW778894X],potency estimated from few doses,CLK1,0.00393 µM
same,potency estimated from few doses,CLK4,0.000363 µM
same,potency estimated from few doses,CSNK2A1;CSNK2A3; [1],0.603 µM
same,potency estimated from few doses,CSNK2A2,0.601 µM
c1ccc(Oc2ccc(Nc3ccnc4cc(-c5ccc(CN6CCCCC6)o5)ccc34)cc2)nc1 [GW567143X],potency estimated from few doses,ABL1; CATDS: 4.7219356438219597E-2,0.634 µM
same,potency estimated from few doses,FYN; CATDS: 4.4213624367354799E-2,0.771 µM
same,potency estimated from few doses,"GAK; compound concentrations: 100 nM and 1000 nM (sheet 'Samples'), CATDS: 4.2163459383367997E-2",0.895 µM
same,potency estimated from few doses,HCK; CATDS: 0.14005546575241301,0.0688 µM
same,potency estimated from few doses,LCK; CATDS: 5.0953813421882002E-2,0.515 µM
same,potency estimated from few doses,PTK6; CATDS: 0.13556199485993101,0.0724 µM
same,potency estimated from few doses,RIPK2; CATDS: 0.12946024003761,0.0779 µM
same,potency estimated from few doses,RIPK3; CATDS: 4.1439147975506997E-2,0.948 µM
same,potency estimated from few doses,YES1; CATDS: 5.50755734526098E-2,0.421 µM
COc1cc2ncn(-c3cc(OCc4cccs4)c(C(N)=O)s3)c2cc1OC [GSK312948A],potency estimated from few doses,Q6ZSR9; [1],2.25 µM
COc1cc2nccc(Nc3ccc(Oc4ccccc4)cc3)c2cc1OC.Cl [GI261656A],potency estimated from few doses,ABL1; CATDS: 4.9234778502166003E-2,0.661 µM
same,potency estimated from few doses,FYN; CATDS: 5.8520288071811297E-2,0.36 µM
same,potency estimated from few doses,HCK; CATDS: 0.224802192402594,0.0233 µM
same,potency estimated from few doses,LCK; CATDS: 9.1462099087555204E-2,0.115 µM
same,potency estimated from few doses,PTK6; CATDS: 8.1912311053812595E-2,0.147 µM
same,potency estimated from few doses,RIPK2; CATDS: 0.26781417161536297,0.0181 µM
same,potency estimated from few doses,RIPK3; CATDS: 5.1839194955901301E-2,0.542 µM
same,potency estimated from few doses,YES1; CATDS: 0.10993421284825,0.0787 µM
CN1CCc2ccc(Nc3nccc(-c4c(-c5cccc(NC(=O)c6c(F)cccc6F)c5)nc5ccccn45)n3)cc2C1.Cl [GSK1010829B],potency estimated from few doses,ABL1; CATDS: 3.3461879574950899E-2,1.49 µM
same,potency estimated from few doses,"ABL2; compound concentrations: 100 nM and 1000 nM (sheet 'Samples'), CATDS: 5.23803591077244E-2",0.515 µM
same,potency estimated from few doses,FYN; CATDS: 4.4096007495545798E-2,0.732 µM
same,potency estimated from few doses,HCK; CATDS: 7.6691780637307694E-2,0.27 µM
same,potency estimated from few doses,LCK; CATDS: 0.10139412977774399,0.18 µM
same,potency estimated from few doses,RET; CATDS: 6.1387367146580003E-2,0.387 µM
same,potency estimated from few doses,RIPK2; CATDS: 3.7106800723599898E-2,1.11 µM
same,potency estimated from few doses,RIPK3; CATDS: 5.0630244265372597E-2,0.55 µM
same,potency estimated from few doses,"TNK1; compound concentrations: 100 nM and 1000 nM (sheet 'Samples'), CATDS: 4.6231570261128598E-2",0.661 µM
same,potency estimated from few doses,YES1; CATDS: 8.6634925532114604E-2,0.225 µM
